Parameters in all cases: scale not given: direction of the effect not stated beside the values
For assay [1], the target named is Protein translocase subunit SecA (Escherichia coli (strain K12)) (UniProt P10408). Put plainly: Assay to Identify E. coli SecA ATPase Inhibitors. It is filed as functional. The conditions noted are these: 30 µM.
Assay [2] deals with T1, Ubiquitin-activating enzyme e1, putative (Leishmania donovani (strain BPK282A1)) (UniProt E9BSI1).
T1 sequence (whole entry): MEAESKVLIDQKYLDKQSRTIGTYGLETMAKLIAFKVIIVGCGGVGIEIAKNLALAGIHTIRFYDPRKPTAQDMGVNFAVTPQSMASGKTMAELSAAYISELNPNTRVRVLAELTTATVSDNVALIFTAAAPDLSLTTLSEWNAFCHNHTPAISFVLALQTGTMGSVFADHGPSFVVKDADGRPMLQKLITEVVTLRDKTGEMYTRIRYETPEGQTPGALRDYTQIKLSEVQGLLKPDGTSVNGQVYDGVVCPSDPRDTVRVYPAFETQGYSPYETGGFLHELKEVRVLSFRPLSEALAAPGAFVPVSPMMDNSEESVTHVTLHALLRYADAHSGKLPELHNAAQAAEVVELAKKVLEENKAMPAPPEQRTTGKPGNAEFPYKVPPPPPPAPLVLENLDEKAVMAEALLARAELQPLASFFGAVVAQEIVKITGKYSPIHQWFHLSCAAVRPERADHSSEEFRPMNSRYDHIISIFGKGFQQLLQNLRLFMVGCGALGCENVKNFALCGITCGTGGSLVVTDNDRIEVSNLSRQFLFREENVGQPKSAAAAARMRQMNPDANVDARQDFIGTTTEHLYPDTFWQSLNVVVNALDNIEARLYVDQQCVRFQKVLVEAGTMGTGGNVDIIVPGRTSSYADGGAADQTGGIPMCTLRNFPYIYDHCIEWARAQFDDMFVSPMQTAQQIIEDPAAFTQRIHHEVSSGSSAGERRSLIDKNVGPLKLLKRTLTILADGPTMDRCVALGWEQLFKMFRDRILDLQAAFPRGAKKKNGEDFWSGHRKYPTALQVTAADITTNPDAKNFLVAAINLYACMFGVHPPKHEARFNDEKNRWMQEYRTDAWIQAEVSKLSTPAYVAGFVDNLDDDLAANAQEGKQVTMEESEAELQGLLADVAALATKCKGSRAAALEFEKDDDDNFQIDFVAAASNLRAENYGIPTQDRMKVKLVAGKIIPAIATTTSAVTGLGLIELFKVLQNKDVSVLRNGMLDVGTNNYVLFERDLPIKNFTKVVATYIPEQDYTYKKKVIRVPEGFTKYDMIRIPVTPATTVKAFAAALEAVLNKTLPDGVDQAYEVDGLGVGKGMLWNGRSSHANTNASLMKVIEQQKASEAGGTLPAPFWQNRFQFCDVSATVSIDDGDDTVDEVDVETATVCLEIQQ
Put plainly: Leishmania donovani Ubiquitin Activating Enzyme (LdE1). It is filed as functional. As to conditions: 30 µM.

Assay [3] concerns the target AMP-activated protein kinase, AMPK (Homo sapiens) (UniProt P54646+O43741+P54619+Q9UGJ0+Q9Y478+Q13131+Q9UGI9). Put plainly: AMP-dependent Kinase enzyme assay. An in vitro enzyme assay that detects ADP turnover that is directly proportional to AMPK activity. This uses naive AMPK that is activated during the assay with MK-8722. It counts as functional. As to conditions: 30 µM.

In assay [4] the target is Sialic acid-binding Ig-like lectin 9 (Homo sapiens) (UniProt Q9Y336). Put plainly: Hs-Siglec9 ALPHAscreen SOP 20170721. The conditions noted are these: 10 µM. (Alpha assays give light when donor and acceptor beads are brought close together.)
A further assay has as its system Trypanosoma cruzi. Put plainly: Trypanosoma cruzi phosphomannomutase and mannose-1-phosphate guanylyltransferase assay. As to conditions: 10 µM. It counts as functional.
In assay [5] the target is T2, Arginase-2, mitochondrial (Homo sapiens) (UniProt P78540).
T2 sequence (whole entry): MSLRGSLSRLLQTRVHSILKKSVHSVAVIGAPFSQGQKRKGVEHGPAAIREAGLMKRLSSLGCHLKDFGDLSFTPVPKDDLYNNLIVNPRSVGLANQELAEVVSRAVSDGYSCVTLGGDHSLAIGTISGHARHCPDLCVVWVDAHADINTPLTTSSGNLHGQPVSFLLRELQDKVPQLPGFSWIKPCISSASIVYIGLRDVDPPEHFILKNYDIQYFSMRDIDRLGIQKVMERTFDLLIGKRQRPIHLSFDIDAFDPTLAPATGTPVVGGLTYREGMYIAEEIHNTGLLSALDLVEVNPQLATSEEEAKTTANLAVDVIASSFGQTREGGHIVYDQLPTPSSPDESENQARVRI
Put plainly: in vitro enzyme assay to detect the production of urea directly proportional to the activity of Arginase II. Further: in the data most compounds retested in dose-response had high values. It counts as functional. As to conditions: 33.3 µM.

For assay [6], the target named is T3, Proteasome subunit beta (Trypanosoma cruzi) (UniProt O96673).
T3 sequence (whole entry): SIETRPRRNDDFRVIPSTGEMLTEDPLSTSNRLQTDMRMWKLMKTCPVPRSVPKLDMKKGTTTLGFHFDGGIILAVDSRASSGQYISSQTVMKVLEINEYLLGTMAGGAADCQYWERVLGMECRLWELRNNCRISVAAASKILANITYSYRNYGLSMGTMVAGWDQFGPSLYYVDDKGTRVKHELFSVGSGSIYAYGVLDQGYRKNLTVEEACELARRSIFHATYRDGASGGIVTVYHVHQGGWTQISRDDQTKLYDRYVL
Put plainly: Trypanosoma cruzi proteasome chymotrypsin-like activity (TcProtChymo) assay. Further: in the data most compounds retested in dose-response had high values. The conditions noted are these: 9.37 µM. It counts as functional.

The species entered for another assay is Homo sapiens. Put plainly: To identify inhibition of the IFN signalling (Jak-Stat) pathway via expression of an eGFP reporter gene under the control of an IFN-stimulated response element (ISRE) containing MxA promoter. It is filed as functional. As to conditions: 30 µM. A general note: Reporter assays use an easily measured gene product as a stand-in for the process of interest.

The target in assay [7] is T4, Tyrosyl-tRNA synthetase, putative (Trypanosoma cruzi (strain CL Brener)) (UniProt Q4DSP6).
T4 sequence (whole entry): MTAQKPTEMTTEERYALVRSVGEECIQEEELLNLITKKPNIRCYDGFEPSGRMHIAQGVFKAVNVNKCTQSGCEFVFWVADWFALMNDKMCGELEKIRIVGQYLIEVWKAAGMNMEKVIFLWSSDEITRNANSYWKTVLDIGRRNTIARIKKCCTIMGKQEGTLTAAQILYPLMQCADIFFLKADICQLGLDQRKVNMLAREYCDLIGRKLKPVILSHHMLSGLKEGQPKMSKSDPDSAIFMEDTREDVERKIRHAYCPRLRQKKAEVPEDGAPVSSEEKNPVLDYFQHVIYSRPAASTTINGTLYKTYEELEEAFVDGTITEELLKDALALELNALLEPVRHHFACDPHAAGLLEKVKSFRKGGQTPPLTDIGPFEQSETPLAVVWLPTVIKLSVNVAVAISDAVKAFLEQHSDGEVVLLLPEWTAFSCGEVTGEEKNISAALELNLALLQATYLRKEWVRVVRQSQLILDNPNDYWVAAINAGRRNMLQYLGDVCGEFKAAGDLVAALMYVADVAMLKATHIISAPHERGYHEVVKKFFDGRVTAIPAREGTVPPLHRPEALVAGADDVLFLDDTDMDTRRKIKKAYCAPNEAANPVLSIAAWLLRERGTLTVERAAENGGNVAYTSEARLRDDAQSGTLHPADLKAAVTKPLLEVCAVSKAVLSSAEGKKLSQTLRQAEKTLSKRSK
Put plainly: Trypanosoma cruzi tyrosyl tRNA synthetase (TcYRS) _High Tyrosine SOP. Further: in the data most compounds retested in dose-response had high values. It is filed as functional. As to conditions: 30 µM.

The target of assay [8] is T4, Tyrosyl-tRNA synthetase, putative (Trypanosoma cruzi (strain CL Brener)). Put plainly: Trypanosoma cruzi tyrosyl tRNA synthetase (TcYRS) SOP. It is filed as functional. As to conditions: 30 µM.
The target of assay [9] is Chromo domain-containing protein 1 (Saccharomyces cerevisiae (strain ATCC 204508 / S288c) (Baker's yeast)) (UniProt P32657). Put plainly: ScCHD-1 Enzyme Inhibition Assay. Further: in the data most compounds retested in dose-response had high values. It counts as functional. The conditions noted are these: 30 µM.

For part of these data: Potency and affinity values are given separately.

The values that follow come from ChEMBL document CHEMBL3988442, “University of Dundee, Small-Polar-MMV Screening Library” (2021).

Chain of Sialic acid-binding Ig-like lectin 9 (Homo sapiens) (Q9Y336 whole entry): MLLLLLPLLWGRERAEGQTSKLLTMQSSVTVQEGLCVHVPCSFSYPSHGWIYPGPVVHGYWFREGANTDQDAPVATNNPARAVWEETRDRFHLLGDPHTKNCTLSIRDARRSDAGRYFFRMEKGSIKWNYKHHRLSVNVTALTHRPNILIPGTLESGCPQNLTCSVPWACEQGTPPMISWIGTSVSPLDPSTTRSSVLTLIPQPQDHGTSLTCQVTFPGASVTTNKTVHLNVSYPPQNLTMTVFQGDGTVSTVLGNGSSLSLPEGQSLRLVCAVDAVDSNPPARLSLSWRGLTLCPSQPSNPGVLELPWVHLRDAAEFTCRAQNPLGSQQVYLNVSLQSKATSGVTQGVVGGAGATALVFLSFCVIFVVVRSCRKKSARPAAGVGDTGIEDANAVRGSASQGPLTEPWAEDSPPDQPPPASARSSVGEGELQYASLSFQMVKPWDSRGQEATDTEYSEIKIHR
Chain of Protein translocase subunit SecA (Escherichia coli (strain K12)) (P10408 whole entry): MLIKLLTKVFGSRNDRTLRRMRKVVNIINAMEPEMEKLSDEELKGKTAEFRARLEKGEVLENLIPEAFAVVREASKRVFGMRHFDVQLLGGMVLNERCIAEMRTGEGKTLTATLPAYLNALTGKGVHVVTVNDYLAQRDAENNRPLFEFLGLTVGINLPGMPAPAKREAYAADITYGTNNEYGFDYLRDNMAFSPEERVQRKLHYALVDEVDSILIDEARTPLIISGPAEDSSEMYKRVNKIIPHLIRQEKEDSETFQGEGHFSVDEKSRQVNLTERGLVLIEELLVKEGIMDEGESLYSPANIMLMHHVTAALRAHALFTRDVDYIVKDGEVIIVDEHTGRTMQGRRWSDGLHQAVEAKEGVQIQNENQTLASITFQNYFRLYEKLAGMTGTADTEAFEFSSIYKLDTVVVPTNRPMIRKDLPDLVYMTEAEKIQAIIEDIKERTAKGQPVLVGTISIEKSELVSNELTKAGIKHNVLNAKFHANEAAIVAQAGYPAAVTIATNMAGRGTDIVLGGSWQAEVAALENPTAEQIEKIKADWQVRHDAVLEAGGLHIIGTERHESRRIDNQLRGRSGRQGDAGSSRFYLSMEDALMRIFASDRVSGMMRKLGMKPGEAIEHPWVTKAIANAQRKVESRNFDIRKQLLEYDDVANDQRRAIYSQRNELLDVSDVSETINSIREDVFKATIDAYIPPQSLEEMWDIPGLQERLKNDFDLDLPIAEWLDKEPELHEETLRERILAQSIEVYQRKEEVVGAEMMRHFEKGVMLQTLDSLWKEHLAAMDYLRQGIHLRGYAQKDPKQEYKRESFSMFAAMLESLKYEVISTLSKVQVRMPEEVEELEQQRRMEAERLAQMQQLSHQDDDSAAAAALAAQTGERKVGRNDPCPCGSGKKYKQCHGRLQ
Chain of Chromo domain-containing protein 1 (Saccharomyces cerevisiae (strain ATCC 204508 / S288c) (Baker's yeast)) (P32657 whole entry, the tested form may be a part): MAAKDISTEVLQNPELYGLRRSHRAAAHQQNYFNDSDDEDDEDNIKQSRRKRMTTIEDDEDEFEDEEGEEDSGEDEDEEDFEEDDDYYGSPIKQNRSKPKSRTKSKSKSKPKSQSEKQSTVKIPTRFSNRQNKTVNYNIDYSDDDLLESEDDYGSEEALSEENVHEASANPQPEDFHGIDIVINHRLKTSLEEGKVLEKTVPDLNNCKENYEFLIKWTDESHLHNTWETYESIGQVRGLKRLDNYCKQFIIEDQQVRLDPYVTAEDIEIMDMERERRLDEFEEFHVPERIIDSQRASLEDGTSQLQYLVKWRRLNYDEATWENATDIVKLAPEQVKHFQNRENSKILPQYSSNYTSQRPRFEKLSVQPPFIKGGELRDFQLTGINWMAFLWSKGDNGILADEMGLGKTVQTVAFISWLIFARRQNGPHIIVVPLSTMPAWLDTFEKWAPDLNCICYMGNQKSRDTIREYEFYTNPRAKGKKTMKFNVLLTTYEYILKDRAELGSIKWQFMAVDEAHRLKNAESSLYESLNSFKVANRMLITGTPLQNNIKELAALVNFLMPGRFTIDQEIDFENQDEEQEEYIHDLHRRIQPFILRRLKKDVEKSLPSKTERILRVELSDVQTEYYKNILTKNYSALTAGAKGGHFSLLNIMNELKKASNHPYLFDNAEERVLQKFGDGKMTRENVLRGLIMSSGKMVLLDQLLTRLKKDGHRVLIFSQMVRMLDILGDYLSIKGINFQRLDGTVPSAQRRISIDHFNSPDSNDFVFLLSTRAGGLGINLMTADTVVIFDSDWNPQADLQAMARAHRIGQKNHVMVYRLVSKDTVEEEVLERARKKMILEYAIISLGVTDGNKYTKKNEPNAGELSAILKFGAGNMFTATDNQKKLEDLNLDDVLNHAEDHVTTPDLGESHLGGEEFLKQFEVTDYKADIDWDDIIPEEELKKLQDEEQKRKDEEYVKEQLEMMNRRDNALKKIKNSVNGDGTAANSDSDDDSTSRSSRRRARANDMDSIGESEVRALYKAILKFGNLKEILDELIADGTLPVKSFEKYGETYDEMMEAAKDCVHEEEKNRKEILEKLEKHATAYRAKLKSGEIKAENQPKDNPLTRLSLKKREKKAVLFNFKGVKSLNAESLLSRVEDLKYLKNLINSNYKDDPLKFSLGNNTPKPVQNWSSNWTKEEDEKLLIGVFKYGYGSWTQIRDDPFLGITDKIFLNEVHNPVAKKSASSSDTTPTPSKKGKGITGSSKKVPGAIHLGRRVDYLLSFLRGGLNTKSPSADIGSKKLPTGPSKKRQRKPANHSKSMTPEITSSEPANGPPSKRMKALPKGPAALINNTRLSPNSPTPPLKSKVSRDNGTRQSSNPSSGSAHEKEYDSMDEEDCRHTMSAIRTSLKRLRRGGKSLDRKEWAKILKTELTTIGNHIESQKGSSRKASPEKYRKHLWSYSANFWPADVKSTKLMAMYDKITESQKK

Consider `CC(=O)N1CC(=O)N(c2ccccc2)CC12CCN(Cc1cccs1)C2` (centres undefined), for which the Percent Effect in assay [1] was -0.462%; in [2] it was 16%; in [3], -5.96%; in [4], 8.98%; in the assay with Trypanosoma cruzi it was 2.51%; in assay [5] it was -36.4%. Besides, the Percent Effect in [6] was 7.69%; in the assay listed under Homo sapiens, -11.1%; in assay [7] it was 5.21%; in [8], 27.5%; in [9], -7.74%.
Regarding `CC(CNC(=O)Nc1ccc(N(C)C)nc1)Cn1cccn1` (centres undefined), the Percent Effect in [1] is -4.28%; in assay [2], 4.17%; in [3], -13.8%; in assay [4] it was -3.22%; in the assay with Trypanosoma cruzi, -3.21%; in assay [5], 3.09%. Further, the Percent Effect was 13.7% in assay [6]; -15.8% in the assay listed under Homo sapiens; -3.16% in [7]; 2.56% in assay [8]; -3.32% in assay [9].
As for `Cc1cnn(CC2CCCCN2C(=O)CN(C)C2CC2)c1` (centres undefined), the Percent Effect in assay [1] was 0.161%; in assay [2], 26.6%; in assay [3], -0.801%; in [4], -3.2%; in the assay with Trypanosoma cruzi, -0.103%; in assay [5], -1.94%. Moreover, the Percent Effect in assay [6] is 16.8%; in the assay listed under Homo sapiens, -1.15%; in assay [7], 6.25%; in assay [8], 15.2%; in assay [9], -24%.
For the compound `CCc1ccc(S(=O)(=O)Nc2cc(C(=O)O)c(F)cc2F)s1`, the Percent Effect in assay [1] is -10.3%; in assay [2], 2.63%; in assay [3], -14.5%; in assay [4], 19.8%; with Trypanosoma cruzi, 9.99%; in [5] it was 1.08%. Besides, the Percent Effect in [6] was 6.51%; in the assay listed under Homo sapiens, 4.81%; in assay [7] it was 2.46%; in assay [8] it was 16.1%; in assay [9], -10.2%.
Regarding `CCn1cc(CN2CCCN(C(=O)CCc3ccncc3)CC2)cn1`, the Percent Effect in assay [1] was -3.49%; in assay [2], 26%; in assay [3], -14.6%; in assay [4] it was 4.57%; in the assay with Trypanosoma cruzi, 1.87%; in assay [5], -0.712%. In addition, the Percent Effect is 5.91% in [6]; 23.6% in the assay listed under Homo sapiens; 8.74% in [7]; 14.6% in [8]; -7.66% in [9].
`CC(C)(C(=O)NCC(N)=O)c1ccccc1F`: the Percent Effect is -2.75% in assay [1]; -1.39% in [2]; -0.917% in assay [3]; -6.27% in assay [4]; -3.98% with Trypanosoma cruzi; -17.7% in assay [5]. The Percent Effect in [6] was 6.67%; in the assay listed under Homo sapiens, -3.33%; in assay [7], 2.1%; in [8], 0%; in assay [9] it was -1.29%.
On to `O=C(NCc1ccc(-n2cncn2)nc1)c1ccc2c(c1)CCO2`, for which the Percent Effect in assay [1] was -5.02%; in [2], 8.11%; in assay [3] it was -9.05%; in assay [4] it was 1.05%; in the assay on Trypanosoma cruzi, 1.79%; in [5] it was -2.4%. Further, the Percent Effect in assay [6] is -3.96%; in the assay filed under Homo sapiens, 14.7%; in assay [7] it was 7.39%; in assay [8], 13.6%; in assay [9], -6.1%.
For the compound `Cc1nonc1CN(C)CC1(O)CCCN(CCC2CCCCC2)C1=O` (centres undefined), the Percent Effect in assay [1] is 2.32%; in [2], 8%; in assay [3], -14.2%; in [4], -0.787%; with Trypanosoma cruzi it was 1.66%; in assay [5], 12.5%. Moreover, the Percent Effect in assay [6] is 16.4%; in the assay listed under Homo sapiens, 35.9%; in [7], 10.4%; in [8], 18.5%; in assay [9], -1.61%.
Take `CN(C)CC1CN(CCOc2cccc(C#N)c2)CCO1` (centres undefined): the Percent Effect in assay [1] is -2.7%; in assay [2], -5.26%; in assay [3], -2.16%; in assay [4] it was -5.38%; with Trypanosoma cruzi, -4.95%; in assay [5] it was 5.75%. Also, the Percent Effect in assay [6] is -8.71%; in the assay filed under Homo sapiens it was -3.58%; in [7] it was 1.48%; in [8], 3.7%; in [9], 4.04%.
